Source: PubChem
14-3-3 Bad PPI – disrupts binding of bovine 14-3-3 zeta to phospho-Bad peptide. P63103. TR-FRET 14-3-3zeta/Dy647-pBad peptide displacement, 1 h. inhibition, % at 21.7 µM. hit rate 0.71% among 220,000. AID 781;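 active means inhibition above about 70%, limit read from the data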;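 further: 0% = full 14-3-3 plus peptide FRET controls and 100% = background without 14-3-3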
Target sequence (P63103 whole entry, looked up): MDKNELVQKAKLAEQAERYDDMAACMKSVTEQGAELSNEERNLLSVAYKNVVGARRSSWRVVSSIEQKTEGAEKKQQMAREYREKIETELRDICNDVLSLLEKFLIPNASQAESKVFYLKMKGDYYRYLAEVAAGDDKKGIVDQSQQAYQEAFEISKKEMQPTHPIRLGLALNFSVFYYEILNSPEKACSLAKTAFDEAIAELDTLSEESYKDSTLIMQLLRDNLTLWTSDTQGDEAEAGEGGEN
Mcl1 Bid PPI – disrupts binding of human Mcl-1 to Bid peptide; inhibition, % at 21.7 µM; hit rate 0.97% among 220,000; Q07820; TR-FRET Mcl-1/Bid-Dy647 peptide binding, 1536-well;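 active means compounds that cut the binding signal by more than half at the single screening dose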;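 further: His-tagged Mcl-1 with europium anti-His antibody binding Bid BH3 peptide; 0% = Mcl-1 plus peptide wells and 100% = peptide-only wells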
Mcl-1 Bim block – inhibitors of Bim-Mcl-1 interaction, human. hit rate 0.1% among 190,000. inhibition, % at 10 µM. Bead-based flow cytometry, Bim peptide-Mcl-1 binding. Q07820; in the data active means inhibition above about 40%;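 further: 0% = no compound tracer wells and 100% = peptide blocker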
NCF1 inh – blocks human p47phox regulatory protein of NADPH oxidases; AID 1274; hit rate 0.53% among 220,000; P14598; inhibition, % at 24.7 µM; p47phox/p22phox peptide binding, fluorescence polarization, 2 h;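 active means inhibition above about 30%, limit read from the data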;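 further: 0% = p47phox with labelled peptide and 100% = labelled peptide alone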
Target sequence (P14598 whole entry, looked up): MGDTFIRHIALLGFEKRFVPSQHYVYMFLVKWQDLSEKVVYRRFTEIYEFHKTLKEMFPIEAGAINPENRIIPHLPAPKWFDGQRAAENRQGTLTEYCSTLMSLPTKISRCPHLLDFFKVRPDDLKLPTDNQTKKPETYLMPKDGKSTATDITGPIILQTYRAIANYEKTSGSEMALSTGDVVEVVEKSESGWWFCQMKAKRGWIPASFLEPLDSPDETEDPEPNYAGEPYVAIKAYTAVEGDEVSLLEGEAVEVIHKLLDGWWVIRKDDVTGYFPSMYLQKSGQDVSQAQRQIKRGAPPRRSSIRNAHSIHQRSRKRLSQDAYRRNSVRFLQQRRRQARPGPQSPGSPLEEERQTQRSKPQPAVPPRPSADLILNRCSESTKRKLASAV
Mcl1-Noxa inh – Mcl-1/Noxa interaction inhibition. inhibition, % at 21.7 µM. TR-FRET Mcl-1/Noxa peptide binding, 2 h. hit rate 1.5% among 220,000. Q07820;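 active means compounds that cut the protein-peptide binding signal by more than 50% relative to plate controls in a single-dose test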;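 further: His-tagged Mcl-1 with rhodamine Noxa BH3 peptide and terbium anti-His antibody; 0% = Mcl-1 plus Noxa peptide wells and 100% = peptide-only wells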
An asterisk follows results filed as active; . = no result given. A selection: hits, their analogues and other compounds. The true share with any hit is near 3.2%.

SMILES	14-3-3 Bad PPI	Mcl1 Bid PPI	Mcl-1 Bim block	NCF1 inh	Mcl1-Noxa inh
Cc1ccc(/C(O)=C2\C(=O)C(=O)N(CC(C)O)C2c2ccccn2)cc1 (centres undefined)	-8.3	-10.6	-1.0	0.5	-5.4
O=C(COC(=O)CC(c1ccccc1)c1ccccc1)Nc1cccc(F)c1	-9.6	7.7	-7.0	-12.1	4.9
O=C(O)CCC(=O)N1N=C(c2ccccc2)CC1c1cccs1 (centres undefined)	3.1	0.5	.	-11.2	12.3
CCCCCCCCNC(CO)(CO)CO	1.1	-28.8	.	-6.4	6.6
CCN(CC)CC(=O)Nc1cccc2c1C(=O)c1ccccc1C2=O	0.3	-2.7	0.0	-3.1	15.6
CCOCc1nnc(NC(=O)c2cc(OC)c(OC)cc2[N+](=O)[O-])s1	-9.8	-7.8	-3.0	2.6	11.2
CCN(CC)CCOc1cc2c(nn1)Oc1ccccc1N2C	82.9*	54.1*	4.0	-7.0	37.2
Cc1ccc(C(O)(C(=O)NNc2ccc3ccccc3n2)c2ccc(C)cc2)cc1	-3.6	-60.7	-2.0	-3.9	-79.1
Cc1ccc(C(O)c2nc3ccccc3n2C(C)C)cc1 (centres undefined)	7.4	9.2	-1.0	70.8*	6.8
C=CCc1c(NCCO)nc(C)[nH]c1=O	-15.0	-16.0	0.0	0.4	-1.9
CCCn1c(=O)[nH]c(=O)c2c1nc(-c1ccc(OC(F)F)cc1)n2CCN1CCOCC1	35.8	31.9	-1.0	-87.1	38.7
Cc1cc(C=O)c(C)n1-c1cccc(C(=O)O)c1	6.9	-44.6	0.0	-21.2	19.5
Cc1nnsc1Sc1ccccc1C(=O)O	-10.9	-5.3	0.0	-4.4	6.4
Cc1ccc(-c2nc(NCc3ccc(F)cc3)n(S(C)(=O)=O)n2)cc1	5.0	-13.3	-2.0	-1.7	5.0
O=C(NCc1cccnc1)c1cc2nc(-c3ccc4c(c3)OCO4)cc(C(F)(F)F)n2n1	-4.3	82.8*	3.0	-9.4	46.7
Cc1nn(CC(=O)Nc2ccc3c(c2)oc2ccccc23)c(=O)c2ccccc12	66.2	38.5	-5.0	38.6*	-238.3
Cc1ccccc1-n1nnnc1SCC(=O)c1c(N)n(C)c(=O)n(C)c1=O	-6.2	-39.7	.	-9.1	54.0*
Cc1ccc(CNC(=O)CN(C)S(=O)(=O)c2cccs2)cc1	85.7*	-3.4	0.0	-0.1	6.7
COC(=O)c1ccc(OC(=O)CCN2C(=O)C3C4c5ccccc5C(c5ccccc54)C3C2=O)cc1 (centres undefined)	2.3	52.4*	-10.0	-7.4	9.7
COc1ccc(CNCC(=O)Nc2sccc2C#N)cc1	1.4	28.2	-4.0	-1.0	52.6*
CNC(=S)NC1(C)CCS(=O)(=O)C1 (centres undefined)	-5.0	-34.8	.	-15.7	14.5
COc1ccc(CC(=O)NCc2cccs2)cc1	1.6	-13.6	0.0	-18.3	63.0*
O=C(O)CCCN1C(=O)/C(=C\c2ccc(-c3nc4ccccc4s3)o2)SC1=S	80.9*	87.2*	.	-239.7	104.3*
COc1ccc(OCC(O)CN2CCN(Cc3ccc4c(c3)OCO4)CC2)cc1 (centres undefined)	-13.7	-12.1	-1.0	1.1	24.1
CN1CCN(S(=O)(=O)c2ccc(NC(=S)NC(=O)c3ccc(Cl)cc3)cc2)CC1	-0.5	2.2	-7.0	-5.2	83.9*
SMILES	14-3-3 Bad PPI	Mcl1 Bid PPI	Mcl-1 Bim block	NCF1 inh	Mcl1-Noxa inh
C=CCc1cc(OC)ccc1OCC(O)CN1CCN(c2ccc(OC)cc2)CC1 (centres undefined)	23.6	7.3	0.0	-6.1	36.1
CN(C)CCCNc1cc(C(C)(C)C)nc2c(-c3ccc(Cl)cc3)cnn12	78.9*	27.8	.	64.9*	35.2
CC(C)OC(=O)c1cccc2c1C(=O)c1ccccc1-2	1.2	31.0	.	49.8*	-1.3
CNc1ccc([N+](=O)[O-])cc1-c1nc2ccccc2[nH]c1=O	72.7*	47.8	.	19.4	65.1*
O=C(NCc1ccco1)C1CCN(c2ccc(S(=O)(=O)N3CCOCC3)cc2[N+](=O)[O-])CC1	-7.7	-30.9	0.0	-1.9	-8.8
CC(C)CCN1CCN(Cc2nc(-c3ccc(F)cc3)cs2)CC1CCO (centres undefined)	-4.5	-12.1	0.0	-8.8	-3.7
O=C(N/N=C/c1ccc(O)cc1O)c1ccc(CN2C(=O)c3cccc4cccc2c34)cc1	-14.9	-45.9	-1.0	-50.7	77.7*
COC(=O)CSc1nc2sc3c(c2c(=O)[nH]1)CCC3	-1.7	-24.5	.	76.5*	16.4
COC(=O)C1=C(C)N(CCc2ccc(OC)cc2)C(=O)C1	-4.4	-15.2	-1.0	91.8*	17.1
Clc1ccc(Cc2ccc(SCc3ccccc3)nn2)c(Cl)c1	71.9*	3.1	-1.0	-5.0	-9.7
COc1ccc(C)cc1N(C(=O)c1ccc(F)cc1)c1nc2ccccc2s1	11.4	58.9*	0.0	-39.2	2.1
Cc1cc(C)c(C)c(C(=O)CSc2nnc(-c3ccc4[nH]c(C)c(C)c4c3)o2)c1C	72.9*	-2.8	-3.0	-14.9	29.1
COc1ccc(-c2nnn(CC(=O)NCc3ccc4c(c3)OCO4)n2)cc1OC	39.6	-6.3	0.0	33.7*	-6.6
O=C(O)CCc1ccc(-c2ccc(Br)cc2)o1	9.4	-33.7	-6.0	6.4	22.9
COc1ccc(Cc2nc(-c3ccc(Cl)cc3)no2)cc1	-5.8	2.5	-4.0	-17.7	.
CSc1nc(NCc2ccco2)c2c3c(sc2n1)CN(C)CC3	-7.9	9.4	2.0	-15.9	57.3*
O=[N+]([O-])c1c(NCCCO)cc(Sc2nc3ccccc3s2)c2nonc12	26.1	-39.0	5.0	14.6	50.2
O=C(O)c1cccc(-n2cccc2C=C2C(=O)c3ccccc3C2=O)c1	1.5	-113.2	27.0	-52.8	26.2
CCCCc1ccc(NC(=S)NCc2ccccc2OC)cc1	-4.8	-49.6	-1.0	-0.6	17.4
COc1ccc(C2=NC(=O)/C(=C\c3cc(OC)c(OC)c(OC)c3)O2)cc1	26.0	54.2*	-7.0	16.1	32.0
CC(C)NC(=O)NC(=O)COC(=O)C1(C)CC1(Cl)Cl (centres undefined)	-1.9	-20.4	-2.0	-3.3	9.6
O=c1c2ccccc2c(C=Nc2cccc(S(=O)(=O)NCc3ccco3)c2)c(O)n1-c1ccc(Cl)cn1	-1.0	-17.1	-6.0	-27.6	17.1
CC(O)CN(CCC(N)=O)CCC(N)=O (centres undefined)	66.1	52.4*	-1.0	-19.6	14.8
COc1ccc(Nc2nc3[nH]c(=O)cc(O)c3s2)cc1	-11.3	-66.9	0.0	-19.3	36.0
Cc1nnc(SCC(=O)Nc2c(C)n(C)n(-c3ccccc3)c2=O)n1Cc1ccccc1	-1.5	-21.4	0.0	2.6	-0.1
O=C1Nc2ccccc2/C1=N/N=C/c1ccc(-c2ccc([N+](=O)[O-])cc2)o1	95.0*	88.6*	10.0	51.4*	79.8*
CN(CC(=O)Nc1cccc(F)c1)CC(=O)Nc1cccc(S(N)(=O)=O)c1	-1.1	-25.3	.	0.5	-6.3
O=C1c2cccc3cc([N+](=O)[O-])cc(c23)C(=O)N1/N=C/c1ccc(O)cc1O	97.3*	97.8*	.	-52.0	89.6*
